Active and inactive are the calls of the source. The calls were made as follows: active = hit-call score of the fitted dose curve at least 0.9, where 1 is the maximum; inactive = score below 0.9.
Experiment: ATG_GATA_CIS: Attagene CIS-FACTORIAL HepG2 Assay for human GATA Binding Protein (AID 2282944)
Conditions: HepG2 GATA cis-element reporter, Attagene multiplex mRNA; actives raise or lower the signal
Description: ATG_CIS is a cell-based, multiplexed-readout assay that uses HepG2, a human liver cell line, with measurements taken at 24 hours after chemical dosing in a 24-well plate.ATG_GATA_CIS is one of 52 assay component(s) measured or calculated from the ATG_CIS assay. It is designed to make measurements of mRNA induction, a form of inducible reporter, as detected with fluorescence intensity signals by Reverse transcription polymerase chain reaction (RT-PCR) and Capillary electrophoresis technology.Data from the assay component ATG_GATA_CIS was analyzed into 1 assay endpoint. This assay endpoint, ATG_GATA_CIS, was analyzed with bidirectional fitting relative to DMSO as the negative control and baseline of activity. Using a type of inducible reporter, measures of mRNA for gain or loss-of-signal activity can be used to understand the reporter gene at the transcription factor-level as they relate to the gene GATA1. Furthermore, this assay endpoint can be referred to as a primary readout, because this assay has produced multiple assay endpoints where this one serves a reporter gene function. To generalize the intended target to other relatable targets, this assay endpoint is annotated to the dna binding intended target family, where the subfamily is GATA proteins.
Human liver HepG2 cells are transiently transfected with multiple reporter transcription units (MRTUs) in 6-well plates using FuGene 6 reagent (Roche; 3 ml FuGene/1 mg DNA). The MRTU constructs are regulated by a cis-regulating element (promoter). […] A major difference between the CIS and TRANS system is that in CIS activities of endogenous TFs are measured, whereas the TRANS assay evaluates changes in activities of exogenous, chimeric NR-Gal4 proteins. […] At the end of 24 hour incubation, total RNA was isolated using TriZol reagent (Invitrogen). The isolated RNA is then reverse-transcribed using oligo(dT) primer and Mo-MLV reverse transcriptase (Invitrogen) with DNAse I (Ambion) treatment for 30 min. The one-tenth of the produced cDNA was amplified by PCR using Taq DNA polymerase (Invitrogen) and two reporter sequence-specific primers. The PCR products were fluorescently labeled by primer extension with 6-arboxyfluorescein (6-FAM) 5'-labeled reporter sequence-specific primer (2 min at 95 C, 20 s at 68 C and 10 min at 72 C) and these products were digested with 5U of HpaI (New England Biolabs) for 2h at 37 C. The fragments were purified using Qiaquick PCR columns (Qiagen), analyzed on an ABI 3130xL genetic analyzer (Applied Biosystems) with peak positions identified by using a set of X-rhodamine (ROX)-labeled MapMarker1000 molecular weight standards (BioVentures). The raw capillary electrophoresis data was processed using Attagraph software (Attagene).

outcome, inactive:
O=C(C1CCCCC1)N1CC(=O)N2CCc3ccccc3C2C1 (stereo not given)
C=C(C)C(=O)OCC1CCCO1 (stereo not given)
O=C(O)/C=C\C(=O)O
O=[N+]([O-])c1ccc2nc[nH]c2c1
Cc1cc2nc3c(=O)[nH]c(=O)nc-3n(C[C@H](O)[C@H](O)[C@H](O)CO)c2cc1C
O=C(O)Cc1c[nH]c2ccccc12
NCc1ccccc1
CCCCCCC(O)CCCCCCCCCCC(=O)OC (stereo not given)
C=CCOC(=O)C(=C)C
CCCCCCC1CCC(=O)O1 (stereo not given)
O=C(CC(C(=O)OC1CCCCC1)S(=O)(=O)O)OC1CCCCC1 (stereo not given)
Cc1cc(O)cc(C)c1Cl
c1ccc(CNc2ncnc3nc[nH]c23)cc1
CC1=NN(c2cc(Cl)c(S(=O)(=O)O)cc2Cl)C(=O)C1N=Nc1ccc(S(=O)(=O)O)cc1 (stereo not given)
C=C1CC[C@H]2C[C@@H]1C2(C)C
CC(=O)OC(C)(C)Cc1ccccc1
Cc1ccccc1S(N)(=O)=O
C=C(C)C(=O)OCCCCCC
CC1=C(CC=O)C(C)(C)CCC1
O=C(Oc1ccccc1)c1ccccc1
NC(N)=Nc1nc(CSCCC(N)=NS(N)(=O)=O)cs1
CO[Si](CCCNCCN)(OC)OC
F[B-](F)(F)F
CC(C)CC(=O)CC(C)CC(C)C (stereo not given)
C/C=C(\C)C(=O)OCC/C=C\CC
C[Si](C)(C)O[Si](C)(C)O[Si](C)(C)C
CCO[Si](CCCN)(OCC)OCC
CC1=C(CC(=O)O)c2cc(F)ccc2/C1=C\c1ccc(S(C)=O)cc1 (stereo not given)
CC(C)(Oc1ccc(Cl)cc1)C(=O)O
CCc1cc(C(N)=S)ccn1
COC(=O)CCSCCC(=O)OC
Oc1ccc(Oc2ccccc2)cc1
C[C@H]1C[C@H]2[C@@H]3CCC4=CC(=O)C=C[C@]4(C)[C@@]3(F)[C@@H](O)C[C@]2(C)[C@@]1(O)C(=O)CO
Cc1cc(-n2nc3ccc(Cl)cc3n2)c(O)c(C(C)(C)C)c1
OCCc1ccccn1
CCCCCCCC#N
NC(=O)c1ccc([N+](=O)[O-])cc1Cl
CC(C)n1c(/C=C/[C@@H](O)C[C@@H](O)CC(=O)O)c(-c2ccc(F)cc2)c2ccccc21
CCC(C)NC(N)=O (stereo not given)
COc1c2occc2cc2ccc(=O)oc12

— PubChem BioAssay (EPA / NIEHS)
